Experimental data: PubChem BioAssay (NCATS)
A number with no mark means an inactive call. Calls follow the shape of the dose curve; as a rule, active = well fitted activation curve with a large enough effect; inconclusive = small, poorly fitted or top-dose-only effect; inactive = flat fitted curve, though single readings scatter.

assay: Cellular Toxicity (caspase-3) HepG2 (AID 654); details: HepG2 caspase-3 activation, luminescence, 0% = DMSO only, 100% = tamoxifen; series mostly up to 92.2 µM; caspase-3 activation: at the top concentration;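 also: cells exposed to compound for 16 hours before reading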
From the text: NIH Chemical Genomics Center [NCGC]
NIH Molecular Libraries Screening Centers Network [MLSCN]
National Institutes of Environmental Health Sciences [NIEHS]
National Toxicology Program [NTP]
We have developed a 1536-well cell-based assay for quantitative high throughput screening (qHTS) against a number of cell lines to determine in vitro caspase 3/7 of small molecules. This particular assay uses the HepG2 cell line which is derived from human hepatocellular carcinoma.
NCGC Assay Protocol Summary:
The Caspase-Glo 3/7 assay (Promega) is a homogeneous method to measure caspase-3 and caspase-7 activities in cultured cells. The quantitation of caspase 3/7 activity is based on the cleavage of a peptide-aminoluciferin substrate. After caspase cleaves the substrate the free aminoluciferin is liberated and serves as the substrate of luciferase, which generates the light. The luminescent signal is proportional to amount of caspase 3/7 activity present.
Using the Caspase-Glo 3/7 assay, the amount of caspase 3/7 activity was measured in the HepG2 cell line with complete culture medium following compound treatment for 16 hours. The assay was performed in opaque white 1536-well plates. In the screen, tamoxifen and doxorubicin were used as positive controls. Library compounds were measured for their ability to cause the activation of caspase 3/7 in the cell line, as reflected by an increase in luminescence signal, in a concentration-dependent manner. Data were normalized to the controls for basal activity (DMSO only) and 100% stimulation (100 uM tamoxifen). AC50 values were determined from concentration-response data modeled with the standard Hill equation.
qHTS protocol for caspase 3/7 assay in HepG2 cells
[Step] [Parameter] [Value] [Description]
1. Reagent; 5 uL; 1500 HepG2 cells/well
2. Time; 5 hr; 37 °C incubation
4. Controls; 23 nL; Tamoxifen 0.23 uM to 100 uM & Doxorubicin 7.0 pM to 100 uM
5. Time; 16 hr; 37 °C incubation
6. Reagent; 5 uL; Caspase-Glo 3/7 reagent
7. Time; 20 min; Room Temperature
8. Detection; Luminescence; Viewlux plate reader
Keywords: caspase 3/7, apoptosis, HepG2 cell line, luminescence, NTPHTS, NTPHTS_NCGC, NIEHS, EPA, DSSTox, MLSMR, MLSCN, NIH Roadmap, qHTS, NCGC

Structure (SMILES)	caspase-3 activation
O=NN1CCCCC1	0.163%
CCCCOCC1CO1 (stereo not given)	0.368%
BrCC(Br)(Br)Br	19.7%
COC(C)(C)C	-0.143%
Nc1ccc(-c2ccccc2)cc1	0.803%
C=CCCC#N	-0.142%
N#C/C(N)=C(/N)C#N	0.33%
CC(C)(C)OOC(=O)c1ccccc1	0.396%
Cc1cnc[nH]1	0.466%
O=[N+]([O-])c1cccc(O)c1	0.726%
C=CC(=O)OCC(C)C	0.0255%
Cc1ccc([N+](=O)[O-])cc1	0.784%
[O-][Cl+]O	-0.155%
Nc1cccc2ccccc12	3.18%
CCC/C=N/O	0.482%
O=[N+]([O-])c1ccccc1-c1ccccc1	3.22%
O=C(O)C(Cl)(Cl)Br	1.59%
CN(C)N=O	0.0443%
S=C1NCCN1	1.12%
Oc1cc(Cl)cc(Cl)c1	-0.841%

Structure (SMILES)	caspase-3 activation
OCCCCO	0.229%
CN(C)c1ccc(N(C)C)cc1	-0.283%
Cc1cccc(N)c1C	0.72%
O=S(=O)(Cl)c1ccccc1	-0.133%
CCOC(=O)CBr	-0.312%
S=c1[nH]c2ccccc2[nH]1	0.356%
CCNCC	0.103%
ClC(Cl)Br	0.162%
CCOC(=O)CC(SP(=O)(OC)OC)C(=O)OCC (stereo not given)	-0.139%
ClC(Br)Br	0.658%
CCCCNC(=O)n1c(NC(=O)OC)nc2ccccc21	-0.638%
Nn1cnnc1	0.418%
Cc1cc(Cl)ccc1O	-0.11%
Oc1c(Cl)c(Cl)cc(Cl)c1Cl	-0.114%
OCCBr	0.406%
ClCC(Br)CBr (stereo not given)	0.559%
Nc1ccc(-c2ccc(N)c(Cl)c2)cc1Cl	1.94%
COC(=O)Nc1nc2ccccc2[nH]1	-0.851%
c1ccc(P(c2ccccc2)c2ccccc2)cc1	0.436%
CCC(Cl)[N+](=O)[O-] (stereo not given)	0.675%
